Calls of active or inactive are those of the source. The rule behind the calls is not given here.

The target in the assay is Pantothenate synthetase (Mycobacterium tuberculosis (strain ATCC 25618 / H37Rv)) (UniProt P9WIL5). In words: Recombinant Mtb pantothenate synthetase (PanC) inhibitors, coupled enzyme, confirmatory (AID 375).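 Note: 0% = full reaction with vehicle and 100% = no enzyme background.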 Particulars: coupled enzyme assay; at 10 µM, active compounds read high.
Chain of Pantothenate synthetase (Mycobacterium tuberculosis (strain ATCC 25618 / H37Rv)) (P9WIL5 whole entry, looked up): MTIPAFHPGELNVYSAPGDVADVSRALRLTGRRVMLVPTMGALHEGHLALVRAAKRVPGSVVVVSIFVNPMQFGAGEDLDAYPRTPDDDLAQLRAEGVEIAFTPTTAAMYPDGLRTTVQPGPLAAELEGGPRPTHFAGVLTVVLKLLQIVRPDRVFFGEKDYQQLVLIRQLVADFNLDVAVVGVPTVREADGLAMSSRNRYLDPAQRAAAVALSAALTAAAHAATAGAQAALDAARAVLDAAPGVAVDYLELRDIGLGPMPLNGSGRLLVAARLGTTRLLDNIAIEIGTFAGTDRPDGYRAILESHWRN
Take `CCOc1cccc(-c2nnc3n2N=C(c2cc(OC)ccc2OC)CS3)c1`: the inhibition (commonly the change of the read-out against control, counted positive when it falls) was 8% (inactive).
In the case of `O=C(CSc1nc2c(c(=O)n1-c1ccc(F)cc1)SCC2)NCC1CCCO1` (centres undefined), the inhibition was 6% (inactive).
Consider `CCSC1=C(C#N)C(c2ccccc2OC)CC(=O)N1` (centres undefined), for which the inhibition is 4% (inactive).
Take `C/C=C/COC(=O)c1[nH]c2c(c1C)C(=O)CC(c1ccc(N(C)C)cc1)C2` (centres undefined): the inhibition was 1% (inactive).
Take `CCCCOC(=O)Cn1c(=O)oc2ccc(C)cc21`: the inhibition is 0% (inactive).
With `Cc1nc2sc(C(c3cccc(F)c3)N3CCOCC3)c(O)n2n1` (centres undefined), the inhibition was 0% (inactive).
As for `CC1CCN(Cc2nc3c(c(=O)n(C)c(=O)n3C)n2Cc2cccc3ccccc23)CC1`, the figure is 0% (inactive).
As for `Cc1cc(OCC(=O)Nc2ccc3oc(-c4ccncc4)nc3c2)ccc1Cl`, the figure is 0% (inactive); as for `CCCc1nn(CCc2ccccn2)c(N)c1CC`, 6% (inactive).
Turning to `CCc1c(C(=O)Nc2cc(C)ccc2OC)[nH]c(C)c1C(C)=O`, the inhibition is 0% (inactive).
As to `N#CC1=C(N)OC(c2ccccc2)=C(C#N)C1c1ccc2c(c1)OCO2` (centres undefined), the inhibition was 0% (inactive).
As to `Cc1cc(C(=O)COC(=O)C2COc3ccccc3O2)c(C)n1CC1CCCO1` (centres undefined), the inhibition is 0% (inactive).
With `O=C1CC(c2ccccc2)CC(O)=C1C=NCCCN1CCOCC1` (centres undefined), the inhibition is 5% (inactive).
As to `Clc1ccc(OCc2nnc(SCCN3CCCCC3)n2Cc2ccco2)cc1`, the inhibition is 0% (inactive).
In the case of `CCOC(=O)N1CCN(S(=O)(=O)c2cc(Cl)ccc2Cl)CC1`, the inhibition was 3% (inactive).
As for `O=C(c1ccc(Cl)s1)N1CCN(c2nc3ccccc3s2)CC1`, the inhibition is 6% (inactive).
On to `CCOC(=O)Cn1nnnc1CN(Cc1ccc(OC)cc1)Cc1cc2cc(C)cc(C)c2[nH]c1=O`, for which the inhibition is 3% (inactive).
As for `CCOc1ccc(OCC)c(NC(=O)CN2CCN(C(=O)c3ccco3)CC2)c1`, the figure is 0% (inactive); as for `O=c1c2ccccc2nc2n1CCN2`, 0% (inactive); as for `Cc1cnc(NC(=O)CSc2nnc(-c3ccccc3)n2Cc2ccccc2)s1`, 0% (inactive).
On to `COc1ccc(C)cc1NC(=O)c1nnn(Cc2cccc(F)c2)c1N`, for which the inhibition was 13% (inactive).
`CC(C)(C)NC(=O)COC(=O)c1ccc(O)cc1`: the inhibition is 0% (inactive).
Turning to `COc1cccc(OC)c1OCCNCCO`, the inhibition was 2% (inactive).
For the compound `CCCN(CCC)C(=O)C1CCN(c2cc(C)nc3c(-c4ccc(OC)c(OC)c4)c(C)nn23)CC1`, the inhibition is 0% (inactive).
As for `Cc1ccccc1OCc1nnc(SCC(=O)NCc2ccccc2)n1C`, the figure is 0% (inactive).
With `CCCc1cc(C(=O)Nc2ccccc2SC)no1`, the inhibition is 0% (inactive).
As to `Cc1cc(NC(=O)Cn2cnc3c2c(=O)n(C)c(=O)n3C)n(-c2ccccc2)n1`, the inhibition was 0% (inactive).
`CCCN1C=CC(=C2C(=O)c3ccccc3C2=O)C=C1`: the inhibition is 0% (inactive).
As for `CCCCc1cc(=O)oc2c(CN3CCCC3)c(O)c(Cl)cc12`, the figure is 7% (inactive).
`Cc1ccc(S(=O)(=O)NCCCNC(=O)N2CCOCC2)cc1`: the inhibition is 0% (inactive).
With `CN(CCc1ccccn1)C(=O)CCNC(=O)Cn1cnc2ccccc2c1=O`, the inhibition is 1% (inactive).
Consider `CN(C)CC(O)COc1ccc(-c2ccc(C#N)cc2)cc1` (centres undefined), for which the inhibition is 3% (inactive).
Take `CCOC(=O)c1ccc(NCc2nc3ccccc3[nH]2)cc1`: the inhibition is 4% (inactive).
As for `C=CCn1c(SCC2=C(C(=O)OCC)C(C)NC(=O)N2)nnc1C1CCCCC1` (centres undefined), the figure is 0% (inactive).
For the compound `CC1(C)C(=O)Nc2ccccc2N1C(=O)COC(=O)Cn1cnc2ccccc2c1=O`, the inhibition is 0% (inactive).
As for `CCCN1CCN(CCCNC(=O)Cn2ncc3c4ccccc4n(C)c3c2=O)CC1`, the figure is 3% (inactive); as for `CCOC(=O)c1ccccc1NC(=O)N1CCn2c(C)ccc2C1CC` (centres undefined), 2% (inactive); as for `CCOc1ccccc1N(CC(=O)N1CCOCC1)S(=O)(=O)c1ccccc1`, 0% (inactive).
`Cc1cccc(-n2ncc3c(NCc4ccccn4)ncnc32)c1`: the inhibition was 6% (inactive).

For the origin of these results see PubChem BioAssay.
